High-throughput results: PubChem BioAssay, National Center for Advancing Translational Sciences (NCATS)
Hits are enriched below; roughly 1.3% of the tested compounds scored in any of these assays.
CCT modulator – modulators of cytosolic chaperonin (CCT/TRiC) activity; purified chaperonin ATPase assay, HTRF ADP detection, 30 min; activity change, % (no concentration beside the values), hits read low; AID 651819; actives 0.3% (n = 360,000); in the data active means activity change below about -30%
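We incubate TRiC, 40 or 20 nM final, with library compounds at 76 uM and 10 uM ATP for 30 min at 37 °C. ADP formed is detected with Transcreener HTRF reagents after 30 min at room temperature.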
CtBP-E1A inh – blocks the CtBP interaction with E1A | AlphaScreen GST-E1A/His-CtBP binding, 1536-well; stronger effect = lower value | activity change, % (concentration not given with the values) | actives 0.49% (n = 340,000)
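Steps: dispense buffer (Tris pH 8.0, NaCl 300 mM, TCEP 1 mM, BSA, Tween 20); add 5X protein mix (GST-E1A, His-CtBP, 125 nM each); pin 23 nL compound; 2 h at 37 °C, dark; add 5X beads (50 ug/mL); 1 h; read.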
Six1-Eya2 inh – blocks human Six1 binding to Eya2; Q15475+O00167; AlphaScreen GST-Six1/His-Eya2 binding, biochemical; stronger effect = lower value; activity change, % (no concentration beside the values); actives 0.56% (n = 360,000); AID 651725
Target sequence (O00167 whole entry, looked up): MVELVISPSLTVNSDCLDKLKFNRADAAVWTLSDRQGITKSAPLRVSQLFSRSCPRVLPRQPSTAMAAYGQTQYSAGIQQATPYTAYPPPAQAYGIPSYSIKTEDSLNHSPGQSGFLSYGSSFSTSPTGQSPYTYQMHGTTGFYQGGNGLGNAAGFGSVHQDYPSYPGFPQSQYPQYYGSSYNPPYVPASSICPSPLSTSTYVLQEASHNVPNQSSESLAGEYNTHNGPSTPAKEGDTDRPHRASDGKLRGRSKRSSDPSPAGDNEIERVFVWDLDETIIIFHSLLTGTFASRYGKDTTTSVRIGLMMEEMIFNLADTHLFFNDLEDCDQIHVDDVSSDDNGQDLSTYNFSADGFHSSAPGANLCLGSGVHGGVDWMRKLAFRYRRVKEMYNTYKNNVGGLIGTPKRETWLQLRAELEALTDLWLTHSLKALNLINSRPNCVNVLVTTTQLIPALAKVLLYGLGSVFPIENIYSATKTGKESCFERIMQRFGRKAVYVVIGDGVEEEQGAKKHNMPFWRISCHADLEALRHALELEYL
Target sequence (Q15475 whole entry, looked up): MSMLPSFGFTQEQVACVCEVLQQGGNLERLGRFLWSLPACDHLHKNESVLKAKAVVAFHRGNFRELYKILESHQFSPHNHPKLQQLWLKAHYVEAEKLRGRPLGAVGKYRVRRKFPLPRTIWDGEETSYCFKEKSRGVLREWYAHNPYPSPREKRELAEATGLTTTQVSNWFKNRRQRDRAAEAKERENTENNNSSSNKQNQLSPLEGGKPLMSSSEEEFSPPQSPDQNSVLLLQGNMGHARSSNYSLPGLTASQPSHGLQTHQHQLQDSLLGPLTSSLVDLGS
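Compounds are tested against tagged Six1 and Eya2 proteins bridged by glutathione donor and nickel acceptor beads; after a one-hour incubation at 37 °C without light, AlphaScreen emission is recorded.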
Akt phos inh – blocks phosphorylation of Akt | AID 651550 | activity change, % for hits at 50 µM | Neuro2A IGF-stimulated pAkt S473 HTRF, 20 min; stronger effect = lower value | actives 0.32% (n = 360,000); in the data active means activity change below about -80%; inconclusive means mostly about -51% to -80%
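Single-point screen (50 µM final compound) in Neuro2A cells stimulated 20 min with 6 nM IGF at 37 deg C. After lysis, Ser473-phosphorylated Akt read by HTRF (ex 330 nm, em 615/665 nm) as the 665/615 ratio.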
Each line names hits and unclear results; the compound was inactive in the other large screens. Unless noted, no stated cut-off is given here; in the data, active means activity change below about -65%; inconclusive means mostly about -30% to -63%; inactive means weaker than that.

Cc1ccccc1NC(=O)c1ccc(C)c(S(=O)(=O)Nc2cccnc2)c1	none
CCOc1ccccc1N(CC(=O)Nc1ccc(S(=O)(=O)N2CCOCC2)cc1)S(C)(=O)=O	none
O=C1CCCC2=C1C(Cc1ccccc1)C1=C(CCCC1=O)O2	Akt phos inh -118%
O=C(COc1ccc(Br)cc1)NC1CC1	none
CC1Cc2ccccc2N1C(=O)COC(=O)c1ccc(N(C)C)cc1 (stereo not given)	none (no result: CtBP-E1A inh)
CCOC(=O)N1CCN(c2ncnc3scc(-c4ccc(Cl)cc4)c23)CC1	none (no result: CtBP-E1A inh)
CCCCC(=O)Nc1nnc(C)s1	none
Cc1cccc(N(CC(=O)NC(C)C)C(=O)c2ccc(N3CCCC3)nc2)c1	CCT modulator -35
COc1cc(/C=C2\SC(c3ccc(C)cc3)=NC2=O)cc(OC)c1OC	CCT modulator -64.0
O=C(Nc1ccccc1F)c1ccc2nc(N3C(=O)CCC3=O)sc2c1	Akt phos inh -120%
Cc1cc(C)nc(SCCCn2c(=O)[nH]c3ccccc32)n1	Akt phos inh -125%
O=C(COc1ccccc1)Nc1nnc(S(=O)(=O)N2CCCC2)s1	CCT modulator -47
COC(=O)c1cc(S(=O)(=O)Nc2nn(C)c3cccc(F)c23)oc1C	none
CCCNC(=O)c1cc(C2CCCCN2C(=O)c2ccc(OC)cc2)on1 (stereo not given)	none
O=c1c(Cl)c(NCc2ccc(F)cc2)cnn1C12CC3CC(CC(C3)C1)C2	CCT modulator -31
COC(=O)c1cccc(NC(=O)CSc2nnc(C)o2)c1	none
Cc1ccc(/C=C2\S/C(=N/S(=O)(=O)c3cccs3)NC2=O)cc1	Six1-Eya2 inh -67 (no result: CtBP-E1A inh)
NCC(=O)Nc1ccc(Cl)cc1C(=O)c1ccc[nH]1	Six1-Eya2 inh -81 (no result: CtBP-E1A inh)
Cc1cccc(OCC(=O)NCCCNC(=O)c2ccco2)c1	none
O=c1cc(-c2ccc(O)c(O)c2)oc2cc(O)cc(O)c12	CtBP-E1A inh inconclusive, Six1-Eya2 inh inconclusive
COc1ccc(Cc2nnc(Nc3ccc(C)cc3C)[nH]c2=O)cc1	Akt phos inh -122%
CC(C)C(NC(=O)OC(C)(C)C)C(=O)N1CCCC1C(=O)NC(Cc1ccccc1)C(N)=O (stereo not given)	Akt phos inh -112%
CCN1C(=O)C(=O)N(CC(=O)N2CCN(c3ccccc3)CC2)C1=O	none
COc1ccc(/C=N/n2cnnc2SCc2ccccc2)cc1	Akt phos inh -110%
C[C@H](CO)N1C[C@H](C)[C@H](CN(C)C(=O)Nc2ccc(F)cc2)OCc2ccccc2-c2c(n(C)c3ccccc23)C1=O	none
O=C(CCS(=O)(=O)c1ccc(Br)cc1)Nc1ccc2c(c1)OCO2	none
CCOc1ccc(CCNC(=O)CCCn2c(=O)c3cccn3c3cccnc32)cc1OCC	CCT modulator -86 (no result: CtBP-E1A inh, Akt phos inh)
COc1cc2[nH]c(=O)n(CCCCCC(=O)N3CC=C(c4ccccc4)CC3)c(=O)c2cc1OC	CtBP-E1A inh -93, Six1-Eya2 inh inconclusive
O=C(CNC1CCCCC1)Nc1cccc(C(F)(F)F)c1	none
CC1CC(=O)c2cnc(Nc3cccc(C(F)(F)F)c3)nc2C1 (stereo not given)	Akt phos inh -104%
COc1ccc(CCN2C(=O)CSCC2(C)C(=O)Nc2ccc3c(c2)OCCO3)cc1OC (stereo not given)	none (no result: CCT modulator)
CNc1c(NS(=O)(=O)c2ccc(OC)c(Cl)c2)c(=O)oc2ccccc12	CCT modulator -63
CCOc1cc2nc(-c3ccc(OC)c(OC)c3)nc(NCCCN3CCOCC3)c2cc1OC	CtBP-E1A inh -88, Six1-Eya2 inh -91
COc1ccc(CCn2c(C)cc3c(c2=O)C(c2ccncc2)C(C#N)=C(N)O3)cc1OC (stereo not given)	CCT modulator -36
Cc1ccc(C(=O)CSC2=C(C#N)C(c3ccco3)C3=C(CC(C)(C)CC3=O)N2)cc1 (stereo not given)	CCT modulator -47
CCCNC(=O)c1cnc(Sc2ncc(C(F)(F)F)cc2Cl)n1C	none
O=C(COC(=O)c1cnccn1)NC1CCCc2ccccc21 (stereo not given)	none
COc1ccccc1/C=C/C=N/n1c(-c2ccccn2)n[nH]c1=S	Six1-Eya2 inh -67.5 (no result: CtBP-E1A inh)
COCCn1c(N)c(NCc2ccccc2)c(=O)n(CC(=O)Nc2cc(C)ccc2C)c1=O	Akt phos inh -108%
CC1CCN(C(=O)CN2c3cccc4cccc(c34)S2(=O)=O)CC1	none
O=C(Nc1cc(S(=O)(=O)N2CCOCC2)ccc1Cl)c1ccncc1	none
CCOC(=O)[C@]12CCCC=C1N(Cc1cccc3ccccc13)C(=O)[C@H](CC(=O)N1CCC(c3ccccc3)CC1)C2	none
CN(C1=C(NC(=O)c2ccc(Cl)cc2)C(=O)c2ccccc2C1=O)c1ccccc1	CtBP-E1A inh -88, Six1-Eya2 inh -86
Cc1ccc(N(C(=O)c2csnn2)C(C(=O)NC2CCCCC2)c2ccccn2)c(C)c1 (stereo not given)	CCT modulator -32
CCOc1ccccc1N(CC(=O)Nc1ccc(S(=O)(=O)N2CCOCC2)cc1)S(=O)(=O)c1ccccc1	Akt phos inh -127%
O=C(Nc1cccc(Cl)c1)c1ccccc1	none
COc1cccc(/C=N/n2c(-c3cc(C)[nH]n3)n[nH]c2=S)c1O	CtBP-E1A inh -81.2, Six1-Eya2 inh -68.2
Cc1cccc(NC(=O)c2cc(=O)c3ccccc3o2)n1	Akt phos inh -116%
CN(C)S(=O)(=O)c1cc([N+](=O)[O-])ccc1N1CCCCCC1	CCT modulator -31
COc1ccc(-c2cc(C(=O)Nc3cc(OC)c(OC)c(OC)c3)no2)cc1	CCT modulator -34
O=[N+]([O-])c1cc(Br)c(OCc2nnc(-c3ccccc3)o2)c(Br)c1	none (no result: CtBP-E1A inh)
CCOc1ccc(CCNC(=O)CS(=O)Cc2nc(-c3ccccc3Cl)oc2C)cc1OCC (stereo not given)	none
CCCC1Cc2[nH]c(=O)c(C#N)cc2CO1 (stereo not given)	CtBP-E1A inh -70
CCNc1c(NS(=O)(=O)c2ccc(OC)c(Cl)c2)c(=O)oc2ccccc12	none
COc1cc(OC)c(NC(=O)CN(C)S(=O)(=O)c2ccc(-c3ccc(=O)[nH]n3)s2)cc1Cl	Six1-Eya2 inh -71 (no result: CtBP-E1A inh, Akt phos inh)
COc1cc(/C=C2\SC(=Nc3ccc(O)cc3)NC2=O)cc(OC)c1OC	none
CC(=O)NC(c1cccc([N+](=O)[O-])c1)c1ccc2cccnc2c1O (stereo not given)	CtBP-E1A inh -92, Six1-Eya2 inh -69
COc1ccccc1-c1c(C)oc2c(CN3CCN(CCO)CC3)c(O)ccc2c1=O	CCT modulator -52 (no result: Akt phos inh)
CC(=O)Nc1sc2c(c1C#N)CCCCC2	none
Cc1cccc(NC(=O)c2ccc3c(c2)CCN3S(C)(=O)=O)c1	none
CC(C)C[C@H]1CN(CCCC[C@H]2CNC(=O)C(=O)N2Cc2ccccc2)C(=O)C(=O)N1CCC1CCCCC1	none
O=C1C(NS(=O)(=O)c2ccc(Cl)cc2)=C(N2CCCCC2)C(=O)c2ccccc21	CtBP-E1A inh -81, Six1-Eya2 inh -80
CNC(=O)C[C@H]1C(=O)N(CCc2ccccc2)C[C@@H]1c1ccc(OC)cc1	none
